# Assay outcomes deposited in PubChem BioAssay by National Center for Advancing Translational Sciences (NCATS).
# A selection: hits, their analogues and other compounds. The true share with any hit is near 11%.
# HCV inhibitor: HCV inhibition. Potency, µM (titrated, usually from 41.8 µM), most hits filed as inhibitors. AID 651820. 340,000 compounds, 3.4% hits. Huh7.5.1 HCVcc-Cre infection, luciferase reporter, 44 h
#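 Reporter virus HCVcc-Cre (~0.5 moi) infects cells exposed to compound; seeding density 1,000 cells/well with 4 h settling beforehand. Luminescence, 15 sec read, taken 44 h post-infection following a 15 min RT substrate incubation.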
# VACV mCherry inh: inhibitors of vaccinia virus infection (mCherry reporter signal). Vaccinia virus mCherry reporter infection, fluorescence. Potency, µM (titrated, usually from 36.5 µM), usual class: inhibitors. 310,000 compounds, 0.63% hits. AID 720579; calls by dose curve; tested in A549 cells; also: nearly all actives have a fitted effect of over 35% in size
# Pf growth 96h: inhibits malaria parasite growth, 96 h; P. falciparum luciferase reporter growth, 96 h; Potency, µM (series often up to 28.7 µM), most hits filed as inhibitors; 320,000 compounds, 6.9% hits
#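 Luminescence readout: decreased luciferase signal marks inhibited growth of reporter-expressing P. falciparum in infected red cells (2% hematocrit, 0.05% parasitemia final), exposed to compound two generations (96 h, 37 C, 5% CO2).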
# VACV Venus inh: inhibitors of vaccinia virus (Venus reporter); Vaccinia virus Venus reporter expression, fluorescence; Potency, µM (doses to about 36.5 µM), most hits filed as inhibitors; 330,000 compounds, 0.46% hits; AID 720580; calls by dose curve; tested in A549 cells; also: nearly all actives have a fitted effect of over 30% in size
# Pf growth 48h: inhibits P. falciparum growth in the first generation, 48 h; P. falciparum luciferase growth in erythrocytes, 48 h; Potency, µM (top dose mostly 28.7 µM), actives largely listed as inhibitors; 310,000 compounds, 5.9% hits; AID 504832
#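 A one-generation exposure of luciferase-tagged malaria parasites in RPMI 1640/Albumax erythrocyte culture, 37 C and 5% CO2. Inhibition is inferred from decreased luminescence after adding detection reagent.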
# NS1 function inh: influenza NS1 inhibition; Potency, µM (titrated, usually from 46.1 µM); 270,000 compounds, 0.4% hits; calls by dose curve; also: actives are rising curves; nearly all actives have a fitted effect of over 50% in size
#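 In this qHTS, NS1 from influenza A is expressed in budding yeast, where it slows growth. Cells are switched from glucose to 2% galactose medium (pH 6.0, -URA), treated with compound, and growth recovery is read at OD600.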
# A number is an active result; 0 = inactive; ? = inconclusive; - = no result shown; [ ] = remark or other dose. Unless noted, calls follow the shape of the dose curve; as a rule, active = well fitted inhibition curve with a large enough effect; inconclusive = small, poorly fitted or top-dose-only effect, or another doubt; inactive = no such curve, though single readings can be large or run the other way.
SMILES,HCV inhibitor,VACV mCherry inh,Pf growth 96h,VACV Venus inh,Pf growth 48h,NS1 function inh
Cc1cccc(-n2cc(-c3ccc([N+](=O)[O-])cc3)[nH]c2=S)c1,0,0,0,0,0,0
CCOc1ccc(-c2cc(C(=O)NCCc3ccc(Cl)cc3)c3ccccc3n2)cc1,-,0,-,0,-,-
Cc1ccc(C)c(S(=O)(=O)N2CCN(C(=O)C3CCN(c4ncnc5sc(C)c(C)c45)CC3)CC2)c1,11µM,0,?,0,5.2µM,-
COc1ccccc1-c1oc2ccccc2c1-c1ccc2cc[nH]c2c1,11µM,0,?,?,2.1µM,-
CN1C(=O)C(=Cc2ccc(-c3cccc(Cl)c3)o2)C(=O)N(C)C1=O,0[0.335 µM],-,0,-,0,0
O=C1CC(N(CCc2ccccc2)C(=S)Nc2ccccc2)C(=O)N1c1ccccc1 (configuration not stated),0,0,3.3µM,0,?,0
COc1cc2c(cc1OC)CN(C(=O)CN1CCN(S(=O)(=O)c3ccc(C)c(C)c3)CC1)CC2,?,-,13.1µM,-,?,0
O=C(Nc1ccc(Br)cc1Cl)c1cnccn1,0,-,-,-,0,0
Cc1nc(N2CCN(Cc3ccccc3)CC2)c(C#N)c2c1COC(C)(C)C2,11.2µM,-,?,0,0,0
Cc1cc(C)c(C)c(OCCOCCN2CCOCC2)c1,0,0,?,0,0,0
O=C(Nc1ccc(OC(F)(F)F)cc1)c1ccc2ccccc2n1,0,0,0,0,0,0
CC(NC(=O)C(=O)N1CCCCC1)C(c1cccs1)N1CCN(c2ccccc2F)CC1 (configuration not stated),0,0[7.34 µM],1.3µM,0[7.34 µM],?,0
CCN(CC)S(=O)(=O)c1ccc(/C=C/C(=O)NC2CCCCC2)cc1,0,0,4.65µM,0,?,0
CC(C)(C)c1ccc(C(=O)N2CCCN(c3ccc([N+](=O)[O-])cn3)CC2)cc1,?,-,12µM,-,?,0
O=C(Nc1ccc(Cc2ccc(NC(=O)C3CC3)c(O)c2)cc1O)C1CC1,0,-,10.4µM,-,0,?
CCOC(=O)Cn1cc(C#N)c2cccc(CC)c21,0,0,0.74µM,0,?,0
CCCCOc1cc(NCc2ccccc2)c2ncn(C(C)C)c2c1,11.2µM,0,-,?,-,-
CCCOc1ccc(/C=C2/C(=O)ON=C2C)cc1Cl,0,-,0,-,0,0
COc1cnc(-c2ccccn2)nc1Sc1ccc(C)cc1,?,?,?,?,11.7µM,-
CCCn1c(=N)n(CC(=O)c2ccc([N+](=O)[O-])cc2)c2ccccc21,13µM,0,0,0,?,-
CCC(C)Sc1ccc([C@H]2N[C@@](Cc3ccccc3)(C(=O)OC)[C@H]3C(=O)N(CC)C(=O)[C@@H]23)cc1OC (some centres not stated),0,0,?,0,3.3µM,-
CCOC(=O)c1c(CN2CCOCC2)n(C)c2cc(Br)c(O)c(CN(C)C)c12,?,0,?,0,10.4µM,?
O=C(COC(=O)/C=C/c1ccc(C(F)(F)F)cc1)NC1CC1,0,0,0,0,0,-
COC(=O)c1cccnc1NC(=S)NC1CCCCC1,0,0,?,0,?,-
CN(C)CCOc1ccccc1Cc1ccccc1,0[8.37 µM],0,?,0,?,0
SMILES,HCV inhibitor,VACV mCherry inh,Pf growth 96h,VACV Venus inh,Pf growth 48h,NS1 function inh
O=C(NCCCn1ccnc1)c1cn(-c2ccccc2)nc1-c1ccccc1,0,0,0,0,0,0
Cc1cccc(N(CC(=O)NCc2ccco2)C(=O)CCC(=O)Nc2ccccn2)c1C,0,0,1.9µM,0,0,0
O=C(OC[C@H]1O[C@@H](OC(=O)c2cc(O)c(O)c(OC(=O)c3cc(O)c(O)c(O)c3)c2)[C@H](OC(=O)c2cc(O)c(O)c(OC(=O)c3cc(O)c(O)c(O)c3)c2)[C@@H](OC(=O)c2cc(O)c(O)c(OC(=O)c3cc(O)c(O)c(O)c3)c2)[C@@H]1OC(=O)c1cc(O)c(O)c(OC(=O)c2cc(O)c(O)c(O)c2)c1)c1cc(O)c(O)c(OC(=O)c2cc(O)c(O)c(O)c2)c1,11.2µM,5.62µM,9.28µM,10µM,?,-
COc1ccc(NS(=O)(=O)c2ccc3nc(COc4ccc(C#N)cc4)[nH]c3c2)cc1,13µM,0,?,0,0,0
c1ccc(Oc2nnc(-c3cccs3)c3ccccc23)cc1,?,0,0,0,0,0
Cc1cc(C)n(-c2nc(NC(C)C)nc(NC(C)C)n2)n1,?,0,0,0,3.7µM,0
Cc1cccc(NC(=O)CCc2nc3sc4c(c3c(=O)[nH]2)CCCC4)c1,0,0,0,0,0,-
COc1cccc(/C=N/NC(=O)CNC(=O)CCc2ccccc2)c1O,?,-,0,-,?,0
C=CCn1c(O)c(C(C)=NCc2cccnc2)c(=O)[nH]c1=O,0,-,0,-,0,0
CCN(CC)S(=O)(=O)c1ccc(-c2nnc(SCc3nnc(-c4ccc(C)cc4)o3)n2CC)cc1,0,-,-,-,?,0
CC(C)c1ccc(S(=O)(=O)N2CCN(C(C)C(=O)N3CCCC3)CC2)cc1 (configuration not stated),0,0,12µM,0,?,-
CCNC(=S)NNC(=O)c1ccccn1,0,?,?,?,?,0
CC(=O)Nc1cccc(NC(=O)CSc2nnnn2Cc2ccccc2)c1,?,0,5.9µM,0,0,0
O=C(c1ccccc1F)N1CCN(c2ncccn2)CC1,0,0,0,0,0,0
CCCOc1ccccc1N/C(=N/c1nc(C)cc(C)n1)NC(=O)Nc1ccc(Cl)cc1,?,0,0,0,13µM,0
COc1ccc(S(=O)(=O)N2CCCC(C(=O)Nc3ccc4c(c3)OCCO4)C2)cc1 (configuration not stated),0,0,0,0,?,0
COc1ccc(C(c2nnnn2Cc2ccccc2)N2CCN(C(=O)c3ccco3)CC2)cc1 (configuration not stated),0,0,-,0,?,0
COc1ccccc1Oc1ccc(NC(=O)c2ccc(Cl)cc2)cc1,2.8µM,-,?,-,?,0
CCCc1ccc(OC(=O)c2sc3ncn(Cc4cccc(F)c4)c(=O)c3c2C)cc1,-,0,-,0,-,-
CCCCNS(=O)(=O)c1ccc2nc(-c3cccnc3)cc(C(=O)NC3CCCC3)c2c1,0,0,0,0,0,0
O=C(NCCNC(=O)c1ccccc1F)c1ccccn1,0,0,0,0,0,0
CCc1cccc2c(C#N)cn(CC(=O)NCc3ccco3)c12,?,0,-,0,10µM,0
Cc1ccccc1Nc1c(-c2cccc(O)c2)nc2ccc(Br)cn12,-,0,-,0,-,-
Cn1c(SCC(=O)N2CCCC2)nc2c(c1=O)SCC2,-,0,-,0,-,-
